{"source": "PubChem BioAssay AID504467", "about": "(National Center for Advancing Translational Sciences (NCATS), 2011)", "note": "The whole screen tested about 330,000 compounds, of which about 7,700 (2.3%) were called active. Roughly 26% stayed inconclusive and do not appear here. For the sample, actives were picked, then their nearest neighbours and some compounds at random. A number with no mark means an inactive call. Calls follow the shape of the dose curve; as a rule, active = well fitted inhibition curve with a large enough effect; inconclusive = small, poorly fitted or top-dose-only effect, or effect the other way; inactive = flat fitted curve, though single readings scatter. % is scaled to controls: 0 for no effect and ±100 for the full control effect; potency is read from the fitted curve at half-maximal effect."}
{"test": "qHTS screen for small molecules that inhibit ELG1-dependent DNA repair in human embryonic kidney (HEK293T) cells expressing luciferase-tagged ELG1; also: nearly all actives have a fitted effect of over 55% in size", "conditions": "HEK293T ELG1-luciferase reporter, luminescence, 16 h, DNA damage induced by 5-fluorouridine; series mostly up to 46.1 µM; activity change, negative = inhibition: at the top concentration", "procedure,_shortened": "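HEK293T cells expressing luciferase-tagged ELG1 (2,000/well) received 5-Fluorouridine plus compound or DMSO for 16 hr at 37 °C. Luciferase was read by ONE-Glo luminescence after 30 min at room temperature.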", "units": {"activity change, negative = inhibition": "%"}}
{"compound": "CC(C)Cn1c(N)c(C(=O)NCc2cccs2)c2nc3ccccc3nc21", "Potency": "9.2 µM (active)"}
{"compound": "COc1ccc(-c2cc(C(=O)NCCCN3CCCC3=O)c3ccccc3n2)cc1OC", "Potency": "20.6 µM (active)"}
{"compound": "Cc1ccccc1CN1CCC(C(=O)Nc2ccc(Oc3cccnc3)cc2)CC1", "activity change, negative = inhibition": -15}
{"compound": "Cc1ccc(C)c(OCC(=O)N2CCN(C(=O)c3ccco3)CC2)c1", "activity change, negative = inhibition": 0.168}
{"compound": "C/C(=N\\NC(=O)CNc1cccc2ccccc12)c1ccc(Br)s1", "activity change, negative = inhibition": 6.87}
{"compound": "O=C(Nc1ccc(Cl)cc1)OCc1cc(-c2ccccc2)on1", "activity change, negative = inhibition": 4.31}
{"compound": "Cc1ncoc1C(=O)N1CCCC(C(=O)c2ccc3c4c(cccc24)CC3)C1", "note": "(centres undefined)", "Potency": "16.4 µM (active)"}
{"compound": "O=C(OCC(=O)N1CCCCCC1)c1ccc(Cl)nc1", "activity change, negative = inhibition": 0.267}
{"compound": "CCOc1ccccc1NC(=O)C1CCC(CNc2c(N3CCOCC3)c(=O)c2=O)CC1", "note": "(centres undefined)", "activity change, negative = inhibition": 0.0516}
{"compound": "c1ccc(-n2nnnc2-c2cccnc2)cc1", "activity change, negative = inhibition": -4.14}
{"compound": "O=C(c1ccccc1)N1CCN(C(=O)c2cc3nc(-c4ccccc4)cc(C(F)(F)F)n3n2)CC1", "Potency": "7.3 µM (active)"}
{"compound": "Cc1ccc(NC(=O)COC(=O)C2CC2)cc1S(=O)(=O)N1CCOCC1", "activity change, negative = inhibition": 10.1}
{"compound": "CCCN(Cc1cc2cccc(C)c2[nH]c1=O)S(C)(=O)=O", "activity change, negative = inhibition": 3.35}
{"compound": "COc1ccc(/C=C2\\CCCC3C2=NN(C(=O)c2scnc2C)C3c2ccc(OC)cc2)cc1", "note": "(centres undefined)", "Potency": "18.4 µM (active)"}
{"compound": "COc1ccc(CNC(=O)C(C)n2nc(C)c3c(C)n(-c4ccccc4)nc3c2=O)c(OC)c1", "note": "(centres undefined)", "activity change, negative = inhibition": -14.9}
{"compound": "CC1=C/C(=N\\S(=O)(=O)c2ccccc2)C(C(C)C)=CC1=O", "activity change, negative = inhibition": -28.8}
{"compound": "Cc1nn(Cc2ccc(Cl)c(Cl)c2)c(C)c1NC(=O)c1cc(C2CC2)on1", "Potency": "16.4 µM (active)"}
{"compound": "CCCn1c(C2CCCN2c2nc(-c3ccc(C)cc3)cs2)nc2cc(Cl)c(N3CCCCC3)cc21", "note": "(centres undefined)", "activity change, negative = inhibition": -1.63}
{"compound": "COc1ccc(NC(=O)CN(C)C(=O)c2cc(-c3ccc(C)o3)nc3ccccc23)cc1", "Potency": "20.6 µM (active)"}
{"compound": "COc1cccc(CNC(=O)COc2cc(O)c3c(c2)OC(C)(C)CC3=O)c1", "activity change, negative = inhibition": -5.81}
{"compound": "Cc1ccc(NC(=O)CCC(=O)N2CCC(c3ccccc3)=N2)cc1S(=O)(=O)N1CCCCC1", "activity change, negative = inhibition": 18.5}
{"compound": "COc1ccc2cc(S(=O)(=O)Nc3ccccn3)ccc2c1", "activity change, negative = inhibition": -4.39}
{"compound": "COc1ccccc1N1CCN(C(=O)Cn2nnc(-c3cccs3)n2)CC1", "activity change, negative = inhibition": -16}
{"compound": "Cc1ccc(S(=O)(=O)N2CCC(C)CC2)cc1C(=O)NCc1ccccn1", "activity change, negative = inhibition": -0.498}
{"compound": "CC(=O)Nc1cccc(Nc2nc(-c3cccs3)nc3ccccc23)c1", "Potency": "16.4 µM (active)"}
{"compound": "Cc1ccc(C)c(N2CCN(C(=O)Cn3ncn4cccc4c3=O)CC2)c1", "activity change, negative = inhibition": -9.5}
{"compound": "C/C(N)=C(/C#N)C(=O)COC(=O)c1cc(-c2ccccc2)nc2ccc(Br)cc12", "activity change, negative = inhibition": 6.28}
{"compound": "O=C(CN1CCc2ccccc21)NC(c1ccccc1)c1ccccc1", "activity change, negative = inhibition": -0.985}
{"compound": "O=C(Nc1ccc(N2CCOCC2)cc1)c1cccc(S(=O)(=O)N2CCOCC2)c1", "activity change, negative = inhibition": -1.34}
{"compound": "COc1ccc(CN(C)C(=O)Cc2c[nH]c3ccccc23)c(OC)c1OC", "activity change, negative = inhibition": -12.6}
{"compound": "C/C(=N\\OC(=O)c1ccccc1)c1c(C)nc2cc(C)ccn12", "activity change, negative = inhibition": -4.4}
{"compound": "CCOC(=O)CC1C(=O)NCCN1c1nc2c(C)cccn2c(=O)c1/C=C1\\SC(=S)N(C(C)CC)C1=O", "note": "(centres undefined)", "Potency": "20.6 µM (active)"}
{"compound": "CC1CC(=O)Nc2ccccc2N1C(=O)COc1ccc2cc(Br)ccc2c1", "note": "(centres undefined)", "activity change, negative = inhibition": -1.49}
{"compound": "COc1ccccc1C(=O)Nc1ccc(OCc2nnc3c4ccccc4c(C)nn23)cc1", "Potency": "20.6 µM (active)"}
{"compound": "Cc1ccc(S(=O)(=O)N2[C@@H](c3ccccc3F)C(C(=O)O)=CC[C@H]2c2ccc(Cl)cc2)cc1", "activity change, negative = inhibition": 3.35}
{"compound": "CC(=O)NCc1ccc(-c2csc(NC(=O)CCCc3nc4ccccc4c(=O)[nH]3)n2)cc1", "activity change, negative = inhibition": -16.2}
{"compound": "c1ccc2c(NCC3CCCO3)nc(-c3ccncc3)nc2c1", "note": "(centres undefined)", "Potency": "18.4 µM (active)"}
{"compound": "CCOc1ccc(CC(=O)NCCS(=O)(=O)N2CCN(c3ccccc3)CC2)cc1", "activity change, negative = inhibition": -28.2}
{"compound": "Cc1cccc(N(Cc2ccccc2)C(=O)c2cc(S(=O)(=O)N3CCOCC3)ccc2F)c1", "activity change, negative = inhibition": -24.2}
{"compound": "COc1cccc(CN(C)C(=O)CC23CC4CC(CC(C4)C2)C3)c1OC", "activity change, negative = inhibition": -19.8}
{"compound": "O=C(O)C1CCN(c2ccc([N+](=O)[O-])cc2[N+](=O)[O-])CC1", "activity change, negative = inhibition": 18.3}
{"compound": "N#Cc1ccc(Oc2cc(C(F)(F)F)nc(-c3ccccn3)n2)cc1", "activity change, negative = inhibition": -1.14}
{"compound": "Cc1nn(-c2ccccc2)c(C)c1C(=O)OCC(=O)NC(=O)NC1CCCCC1", "activity change, negative = inhibition": -26.1}
{"compound": "COc1ccccc1C(CNC(=O)c1ccc(C)c(S(=O)(=O)N2CCCCC2)c1)N(C)C", "note": "(centres undefined)", "activity change, negative = inhibition": 7.46}
{"compound": "O=C(CCc1nnc2ccc(NCc3ccco3)nn12)Nc1cc(F)ccc1F", "activity change, negative = inhibition": 7.8}
{"compound": "CCN(CC)c1ccc(NC(=O)C2CCC(CNc3c(N4CCCC4)c(=O)c3=O)CC2)c(C)c1", "note": "(centres undefined)", "activity change, negative = inhibition": -13.2}
{"compound": "Cc1cccc(C(=O)NCC(=O)OCC(=O)N2CC3(C)CC2CC(C)(C)C3)c1", "note": "(centres undefined)", "activity change, negative = inhibition": 6.11}
{"compound": "O=C(CN1CCc2ccccc2C1)Nc1cccc(S(=O)(=O)N2CCOCC2)c1", "activity change, negative = inhibition": -1.35}
{"compound": "CCCSc1ccc([C@H]2N[C@@](Cc3ccccc3)(C(=O)OC)[C@H]3C(=O)N(C)C(=O)[C@@H]23)cc1", "activity change, negative = inhibition": -4.02}
